Experimental findings from PubChem BioAssay (EPA / NIEHS) are described below.

Where “and” joins values, the source holds several entries; their conditions need not be identical. Identical values can stand only once. Results filed as inconclusive are left out. A structure can be active in one record and inactive in another. Calls of active or inactive are those of the source. How the source made its calls, unless noted: active means hit-call score of the fitted dose curve at least 0.9, where 1 is the maximum; inactive means score below 0.9.

The target of test [1] is human Thyroid Receptor alpha (THRa1), THRA (gene 7067) (UniProt P10827). The test can be described thus: ATG_THRa1_TRANS: Attagene TRANS-FACTORIAL HepG2 Assay for human Thyroid Receptor alpha (THRa1) (AID 2283014; active means hit-call score of the fitted dose curve at least 0.9, where 1 is the maximum). The procedure, abridged: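 Transcripts from GAL4-UAS-driven reporters, measured after 24 h compound exposure by RT-PCR plus capillary electrophoresis of 6-FAM-labeled fragments, were fitted for gain of signal relative to DMSO. Cells: transiently transfected HepG2 expressing NR-Gal4 chimeras.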
Chain of human Thyroid Receptor alpha (THRa1), THRA (gene 7067) (P10827 whole entry, looked up, the tested form may be a part): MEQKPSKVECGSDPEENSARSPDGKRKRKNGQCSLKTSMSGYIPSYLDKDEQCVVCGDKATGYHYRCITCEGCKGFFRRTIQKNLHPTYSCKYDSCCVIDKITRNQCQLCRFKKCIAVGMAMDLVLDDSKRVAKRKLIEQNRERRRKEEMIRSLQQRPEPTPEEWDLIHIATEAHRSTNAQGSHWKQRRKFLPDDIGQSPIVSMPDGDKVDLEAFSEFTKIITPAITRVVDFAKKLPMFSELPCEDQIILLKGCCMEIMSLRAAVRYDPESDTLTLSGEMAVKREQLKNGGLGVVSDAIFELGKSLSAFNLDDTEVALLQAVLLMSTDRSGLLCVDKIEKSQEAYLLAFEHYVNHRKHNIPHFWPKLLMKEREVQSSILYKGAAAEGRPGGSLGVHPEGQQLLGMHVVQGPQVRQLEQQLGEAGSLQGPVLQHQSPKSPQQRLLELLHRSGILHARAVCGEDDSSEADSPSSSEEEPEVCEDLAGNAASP

Test [2] addresses human Vitamin D Receptor (VDR), VDR (gene 7421) (UniProt P11473). Kind of test: ATG_VDR_TRANS: Attagene TRANS-FACTORIAL HepG2 Assay for human Vitamin D Receptor (VDR) (AID 2283022; active means hit-call score of the fitted dose curve at least 0.9, where 1 is the maximum). In a few lines:
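Transactivation by an exogenous VDR-Gal4 chimera in transiently transfected HepG2 cells was measured as reporter transcript level 24 hours after chemical treatment. RT-PCR products were analysed by capillary electrophoresis and fitted in the positive direction relative to DMSO.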

Read-out in test [3]: E-selectin (Homo sapiens) (UniProt P16581)
Kind of test: BSK_3C_Eselectin: BioMAP Diversity Plus: 3C Assay for Eselectin Biomarker Activity (AID 2283015). The following applies: primary human endothelial cells (HUVEC); actives raise or lower the signal. In a few lines: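 E-selectin ELISA readout, fitted bidirectionally relative to DMSO, taken 24 h post-dosing in HUVEC cultures of the 3C system. Overt cytotoxicity tracked with sulforhodamine B staining of parallel wells.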

Read-out in test [4]: Interleukin-1 alpha (IL1a), IL1A (gene 3552)
Kind of test: BSK_BE3C_IL1a: BioMAP Diversity Plus: BE3C Assay for Interleukin-1 alpha (IL1a) Biomarker Activity (AID 2283016). To be noted: primary human bronchial epithelial cells; actives raise or lower the signal. The procedure, abridged: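 ELISA read-out of IL-1a from human lung bronchial epithelial primary cells, 24 h post-dose. Gain or loss of signal fitted relative to DMSO negative control.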

Read-out in test [5]: Monocyte Chemoattractant Protein-1 (MCP1), CCL2 (gene 6347)
The test can be described thus: BSK_3C_MCP1: BioMAP Diversity Plus: 3C Assay for Monocyte Chemoattractant Protein-1 (MCP1) Biomarker Activity (AID 2283017). To be noted: primary human endothelial cells (HUVEC); actives raise or lower the signal. The procedure, abridged: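 MCP-1 was measured by ELISA 24 h after dosing in primary HUVEC 3C cultures and fitted in both directions relative to DMSO; cytotoxicity was checked by SRB total-protein staining in parallel wells.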

Read-out in test [6]: Monocyte Chemoattractant Protein-1 (MCP1), CCL2 (gene 6347)
Kind of test: BSK_4H_MCP1: BioMAP Diversity Plus: 4H Assay for Monocyte Chemoattractant Protein-1 (MCP1) Biomarker Activity (AID 2283018). To be noted: primary human endothelial cells (HUVEC); actives raise or lower the signal. In a few lines:
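HUVEC primary cells, 24 h post-dose, MCP-1 by ELISA. Gain or loss of signal fitted bidirectionally vs DMSO baseline. Cytotoxicity: SRB stain (0.1% after 10% TCA fixation), read 560 nm, parallel cultures.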

Read-out in test [7]: Human Leukocyte Antigen - DR isotype (HLADR), HLA-DRA (gene 3122)
Kind of test: BSK_3C_HLADR: BioMAP Diversity Plus: 3C Assay for Human Leukocyte Antigen - DR isotype (HLADR) Biomarker Activity (AID 2283019). The following applies: primary human endothelial cells (HUVEC); actives raise or lower the signal. In a few lines:
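Bidirectional fitting against DMSO was applied to the HLA-DR ELISA signal from human umbilical vein endothelial cells, 24 h post-dose. Cytotoxicity came from parallel SRB total-protein staining; 3C proliferation was counted by SRB at 48 h.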

Read-out in test [8]: Interleukin-8 (IL8), CXCL8 (gene 3576)
The test can be described thus: BSK_3C_IL8: BioMAP Diversity Plus: 3C Assay for Interleukin-8 (IL8) Biomarker Activity (AID 2283020). To be noted: primary human endothelial cells (HUVEC); actives raise or lower the signal. In a few lines: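 HUVEC, 3C stimulation; 24 h compound exposure; IL-8 read by ELISA; gain or loss of signal fitted relative to DMSO control.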

Test [9] can be described thus: BSK_3C_SRB: Viability Assessment in the BioMAP Diversity Plus: 3C Assay (AID 2283023).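 Further: fitted both ways against DMSO so a hit may be signal rise or drop.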 The following applies: primary human endothelial cells (HUVEC). The procedure, abridged: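 Cytotoxicity readout in parallel HUVEC 3C cultures: after 24 h compound exposure, cells fixed with 10% TCA, stained with 0.1% SRB and read at 560 nm. Gain or loss relative to DMSO fitted.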

Read-out in test [10]: Matrix Metallopeptidase 1 (MMP1), MMP1 (gene 4312)
The test can be described thus: BSK_BE3C_MMP1: BioMAP Diversity Plus: BE3C Assay for Matrix Metallopeptidase 1 (MMP1) Biomarker Activity (AID 2283024). The following applies: primary human bronchial epithelial cells; actives raise or lower the signal. In a few lines:
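ELISA read-out of MMP1 in human lung bronchial epithelial primary cultures, 24 h post-dose; bidirectional curve fit vs DMSO baseline, gain or loss of signal scored.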

Read-out in test [11]: Pselectin, SELP (gene 6403)
Kind of test: BSK_4H_Pselectin: BioMAP Diversity Plus: 4H Assay for Pselectin Biomarker Activity (AID 2283026). To be noted: primary human endothelial cells (HUVEC); actives raise or lower the signal. In a few lines:
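HUVEC, 24 h chemical exposure; P-selectin read by ELISA. Bidirectional curve fit vs DMSO baseline; gain or loss of signal scored.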

Test [12] is described as follows: BSK_BE3C_SRB: Viability Assessment in the BioMAP Diversity Plus: BE3C Assay (AID 2283028).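 On AC50: fitted both ways so AC50 may mark signal gain or loss versus DMSO.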 The following applies: primary human bronchial epithelial cells. The procedure, abridged: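 Cytotoxicity read-out: SRB (0.1%) staining of TCA-fixed (10%) human lung bronchial epithelial cells, absorbance 560 nm, 24 h post-dosing. Curves fitted both directions relative to DMSO.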

Read-out in test [13]: Thrombomodulin, THBD (gene 7056)
Kind of test: BSK_3C_Thrombomodulin: BioMAP Diversity Plus: 3C Assay for Thrombomodulin Biomarker Activity (AID 2283029). To be noted: primary human endothelial cells (HUVEC); actives raise or lower the signal. In a few lines:
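HUVEC, 3C conditions; compound 24 h; thrombomodulin by ELISA; bidirectional curve fit vs DMSO baseline; parallel SRB total-protein staining for cytotoxicity.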

Read-out in test [14]: Urokinase-type plasminogen activator receptor (uPAR), PLAUR (gene 5329)
Kind of test: BSK_4H_uPAR: BioMAP Diversity Plus: 4H Assay for Urokinase-type plasminogen activator receptor (uPAR) Biomarker Activity (AID 2283030). The following applies: primary human endothelial cells (HUVEC); actives raise or lower the signal. The procedure, abridged:
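uPAR level read by ELISA on HUVEC cultures (BioMAP 4H) 24 h post-dosing, analyzed for gain or loss relative to DMSO. Parallel SRB staining assessed overt cytotoxicity.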

Read-out in test [15]: Vascular endothelial growth factor receptor 2 (Homo sapiens) (UniProt P35968)
Kind of test: BSK_4H_VEGFRII: BioMAP Diversity Plus: 4H Assay for Vascular endothelial growth factor receptor 2 (VEGFR2) Biomarker Activity (AID 2283031).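 On AC50: cell-surface VEGFR2 protein level quantified by ELISA.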 The following applies: primary human endothelial cells (HUVEC); actives raise or lower the signal. The procedure, abridged:
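Measured by ELISA after 24 h of compound treatment: VEGFR2 on primary human umbilical vein endothelial cells, fitted in both directions relative to DMSO. Parallel cultures received SRB staining (560 nm) for overt cytotoxicity.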

Read-out in test [16]: Human Leukocyte Antigen - DR isotype (HLADR), HLA-DRA (gene 3122)
Kind of test: BSK_BE3C_HLADR: BioMAP Diversity Plus: BE3C Assay for Human Leukocyte Antigen - DR isotype (HLADR) Biomarker Activity (AID 2283032). To be noted: primary human bronchial epithelial cells; actives raise or lower the signal. The procedure, abridged:
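Primary human bronchial epithelial cells (BE3C); 24 h chemical exposure; HLA-DR by ELISA; bidirectional curve fit vs DMSO baseline.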

Read-out in test [17]: Monokine induced gamma interferon (MIG), CXCL9 (gene 4283)
The test can be described thus: BSK_3C_MIG: BioMAP Diversity Plus: 3C Assay for Monokine induced gamma interferon (MIG) Biomarker Activity (AID 2283021). To be noted: primary human endothelial cells (HUVEC); actives raise or lower the signal. In a few lines:
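HUVEC, 3C system; 24 h chemical exposure; MIG by ELISA; bidirectional fit vs DMSO baseline.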

A short description of test [18]: BSK_3C_Vis: BioMAP Diversity Plus: 3C Assay for Morphology Visualization (AID 2283025).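 Further: fitted both ways so gain or loss versus DMSO counts.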 The following applies: primary human endothelial cells (HUVEC). The procedure, abridged:
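HUVEC, 3C system; light microscopy of morphology at 24 h post-dose. Bidirectional fit vs DMSO baseline. Secondary readout, background-control function.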

Test [19] deals with human Retinoid X Receptor beta (RXRb), RXRB (gene 6257) (UniProt P28702). Kind of test: ATG_RXRb_TRANS: Attagene TRANS-FACTORIAL HepG2 Assay for human Retinoid X Receptor beta (RXRb) (AID 2283013; active means hit-call score of the fitted dose curve at least 0.9, where 1 is the maximum). In a few lines:
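Read-out: reporter mRNA induction via RT-PCR plus capillary electrophoresis fluorescence, analysed as signal increase relative to DMSO. Cells were human HepG2, transiently transfected with GAL4-UAS reporter constructs and chimeric receptor-Gal4 fusions, dosed for 24 h.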

Chain of human Vitamin D Receptor (VDR), VDR (gene 7421) (P11473 whole entry, looked up, the tested form may be a part): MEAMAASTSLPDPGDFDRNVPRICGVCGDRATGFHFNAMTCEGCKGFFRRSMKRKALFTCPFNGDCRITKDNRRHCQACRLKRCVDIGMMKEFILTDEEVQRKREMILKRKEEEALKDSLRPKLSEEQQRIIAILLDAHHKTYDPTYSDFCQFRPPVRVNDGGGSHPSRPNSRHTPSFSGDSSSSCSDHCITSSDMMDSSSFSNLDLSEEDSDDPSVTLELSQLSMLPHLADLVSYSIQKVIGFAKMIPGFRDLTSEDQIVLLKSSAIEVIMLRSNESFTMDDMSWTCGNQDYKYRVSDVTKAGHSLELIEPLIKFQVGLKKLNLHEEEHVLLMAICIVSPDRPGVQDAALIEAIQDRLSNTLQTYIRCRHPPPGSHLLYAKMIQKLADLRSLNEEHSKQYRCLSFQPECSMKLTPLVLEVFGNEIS
Chain of E-selectin (Homo sapiens) (P16581 whole entry, looked up): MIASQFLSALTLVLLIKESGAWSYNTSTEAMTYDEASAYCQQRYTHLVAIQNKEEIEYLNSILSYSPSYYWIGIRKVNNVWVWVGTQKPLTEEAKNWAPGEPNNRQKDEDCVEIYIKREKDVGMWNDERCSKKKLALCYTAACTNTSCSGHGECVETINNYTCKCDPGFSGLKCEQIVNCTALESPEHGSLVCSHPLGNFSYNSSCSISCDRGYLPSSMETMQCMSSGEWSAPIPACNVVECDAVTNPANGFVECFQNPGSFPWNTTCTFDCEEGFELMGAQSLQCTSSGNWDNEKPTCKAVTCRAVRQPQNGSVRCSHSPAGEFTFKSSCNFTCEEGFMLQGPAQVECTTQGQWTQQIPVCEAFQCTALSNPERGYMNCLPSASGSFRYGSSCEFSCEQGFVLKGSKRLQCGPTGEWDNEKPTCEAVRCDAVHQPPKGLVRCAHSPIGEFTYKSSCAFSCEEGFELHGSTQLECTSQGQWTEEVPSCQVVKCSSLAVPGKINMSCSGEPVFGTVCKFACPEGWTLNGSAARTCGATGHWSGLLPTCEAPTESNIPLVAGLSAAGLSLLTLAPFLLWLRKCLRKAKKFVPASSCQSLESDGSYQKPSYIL
Chain of human Retinoid X Receptor beta (RXRb), RXRB (gene 6257) (P28702 whole entry, looked up, the tested form may be a part): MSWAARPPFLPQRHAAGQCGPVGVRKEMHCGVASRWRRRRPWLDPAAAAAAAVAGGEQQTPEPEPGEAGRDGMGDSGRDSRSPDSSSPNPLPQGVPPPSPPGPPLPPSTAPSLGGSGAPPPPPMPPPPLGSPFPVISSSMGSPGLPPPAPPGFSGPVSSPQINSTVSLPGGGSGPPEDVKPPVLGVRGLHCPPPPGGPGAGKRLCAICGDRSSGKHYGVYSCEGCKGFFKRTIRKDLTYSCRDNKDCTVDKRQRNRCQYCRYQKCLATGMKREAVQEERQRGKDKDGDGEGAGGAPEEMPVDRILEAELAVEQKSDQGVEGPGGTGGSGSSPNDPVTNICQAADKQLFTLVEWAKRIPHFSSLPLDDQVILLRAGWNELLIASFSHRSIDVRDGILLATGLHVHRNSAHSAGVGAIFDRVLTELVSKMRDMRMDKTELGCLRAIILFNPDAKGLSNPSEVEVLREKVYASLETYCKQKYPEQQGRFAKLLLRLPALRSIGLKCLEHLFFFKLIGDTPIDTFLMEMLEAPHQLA

Consider `CCCCCCCCCCCC[N+](C)(C)CCCCCCCCCCCC`, for which the compound was called inactive in test [1] and in test [2].

Turning to `O=S(=O)(c1ccc(OCc2ccccc2)cc1)c1ccccc1O`, the compound was called inactive in [1] and in test [2].

`FC1(F)C=CC(F)(F)C1(F)F`: in test [1], the compound was called inactive.

On to `O=C1OC(=O)c2cc(-c3ccc4c(c3)C(=O)OC4=O)ccc21`, for which the call in test [1] was inactive.

As a reminder, the AC50 is the concentration at which the activity in the assay is half-maximal. On to `Oc1c(Cl)cc(Cl)cc1Sc1cc(Cl)cc(Cl)c1O`, for which the call in [1], in [2], in test [10] and in test [13] was inactive. Moreover, the AC50 is 31.1 µM (active) and 29.8 µM (active) in [3]; 7.68 µM (active) and 8.04 µM (active) in [4]; 36.2 µM (active) and 35.9 µM (active) in test [5]; 9.13 µM (active) and 5.86 µM (active) in test [6]; 15.5 µM (active) and 22.3 µM (active) in [7]; 36 µM (active) and 35.2 µM (active) in test [8]. For the same compound, the AC50 in test [9] is 15.7 µM (active) and 13.3 µM (active); in [11] it was 5.81 µM (active) and 4.28 µM (active); in test [12] it was 5.25 µM (active) and 5.18 µM (active); in [13] it was 11.1 µM (active); in [14], 20 µM (active) and 9.97 µM (active); in test [15], 5.09 µM (active) and 4.99 µM (active). Besides, in [16], the AC50 is 3.56 µM (active) and 3.35 µM (active).

As for `CCCCC(CC)C(=O)OCCOCCOCCOCCOC(=O)C(CC)CCCC` (configuration not stated), the result in [1], in [4], in test [5], in [6], in test [8] and in test [17] was inactive. The call in test [2], in test [9], in [10], in test [18], in test [11] and in [12] was inactive. Besides, the result in [13], in test [14], in test [15] and in test [16] was inactive. In addition, the AC50 in test [3] was 13.6 µM (active); in test [7] it was 11.4 µM (active).

For `CC(C)(C)c1ccc(CCC=O)cc1`, the AC50 in test [19] is 41.2 µM (active). In [2], the result was inactive.

For the compound `COC(=O)C(F)(F)C(F)(F)C(F)(F)F`, the result in test [1] and in test [2] was inactive.

In the case of `CCCCCCCCCCCC[N+](C)(C)Cc1ccccc1`, the call in [1] was inactive.

As for `CC1CCC(C(=O)O)CC1` (configuration not stated), the compound was called inactive in test [1] and in test [2].

`CC(=O)Nc1ccc(O)cc1`: the result in [1], in test [3], in [4], in [5], in test [6] and in test [7] was inactive. Also, the result in [8], in test [17], in [9], in [10], in [18] and in [11] was inactive. Besides, the result in test [12], in [13], in test [14], in test [15] and in test [16] was inactive.

In the case of `CCOCCOCC`, the call in test [1] and in [2] was inactive.
